The panel holds about 83,000 compounds, 20% with a hit somewhere; the sample as a whole holds those more often.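 How to read the values: 0–100, growth inhibition (40 = 60% inhibited); 0, no net growth; -100 to 0, cell death (-40 = 40% of starting cells died; -100 = all dead).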 The source made the active and inactive calls. The calls were made as follows: active = growth percent below 10; inactive = the rest.
What follows are compounds tested on HL-60(TB) leukemia (assay: NCI-60 one-dose screen, 48 h (100 = growth as untreated, 0 = no growth, -100 = all killed)). Details: 10 µM unless noted.
In the case of `Cc1cc(O)c2c(c1)C1OC(=O)CCCCCN1C1=C2C(=O)c2cccc(OC3CC(O)C(O)C(C)O3)c2C1=O` (stereo not given), the growth is reported as 79.2% (inactive).
With `Cc1ccc(C)c2c1CCC2C(C)C` (stereo not given) the growth was 108% (inactive).
In the case of `COc1cc(C2C(C(=O)OCc3ccccc3)=C(C)NC(C)=C2C(=O)OCc2ccccc2)cc(OC)c1OC`, the growth is reported as 5.01% (active).
With `N#Cc1nc(-c2ccccc2)oc1S(=O)(=O)N1CCN(c2ccc(F)cc2)CC1` the growth was 28.1% (inactive).
In the case of `CC(c1ccccc1)N1C(=O)C(C2SC(=S)N(C(C)c3ccccc3)C2=O)SC1=S` (stereo not given), the growth is reported as 78.2% (inactive).
`Cc1ccc2c(c1)n([O-])c1cc(Cl)ccc1[n+]2=O` was tested, and the growth was 67.8% (inactive).
In the case of `Cc1cccc(-c2nc(C(C)C)sc2-c2ccnc(NCCCNS(=O)(=O)c3ccc(Cl)cc3)c2)c1`, the growth is reported as 80.1% (inactive).
With `CC(=O)Nc1ccc(-n2cnc3cc(-c4ccc(OCCN5CCCCC5)cc4)ccc32)cc1` the growth was 98.3% (inactive).
For `COc1cc(-c2ccc(-[n+]3nc(-c4ccc([N+](=O)[O-])cc4)nn3-c3ccc([N+](=O)[O-])cc3)c(OC)c2)ccc1-[n+]1nc(-c2ccc([N+](=O)[O-])cc2)nn1-c1ccc([N+](=O)[O-])cc1`, the growth was 14.2% (inactive).
With `COc1ccc(-c2nc(-c3cn(C)c4ncccc34)cs2)cc1` the growth was 13% [100 µM] (inactive).
For `CCCCNC(=O)C(=O)NCCCC`, the growth was 113% (inactive).
In the case of `CCOC(=O)c1cc(C(=O)c2ccc(OC)c(OC)c2)n2c1ccc1ccccc12`, the growth is reported as 99.8% (inactive).
In the case of `CN1CCOCCN(C)Cc2ccc3ccc(cc3c2)CN(C)CCOCCN(C)Cc2ccc3ccc(cc3c2)C1`, the growth is reported as 20.7% (inactive).
`COc1cnc2c(c1)C(=O)c1c-2n(CCCN2CCNCC2)c(=O)c2cc(Cl)ccc12` was tested, and the growth was -44.9% (active).
For `COc1ccc(OC)c(Nc2nnc(-c3ccc(O)c(OC)c3)o2)c1`, the growth was 87.3% (inactive).
`c1ccc(Nc2ccccn2)cc1` was tested, and the growth was 64.9% (inactive).
In the case of `COc1cc(C=O)ccc1Oc1ccc([N+](=O)[O-])cc1[N+](=O)[O-]`, the growth is reported as 95.1% (inactive).
`O=C1Nc2ccccc2SC1C1SC(=S)N(Cc2ccccc2)C1=O` (stereo not given) was tested, and the growth was 0.669% (active).
With `N/C(=N\O)c1cn(C2OC(CO)C(O)C2O)c2ncnc(N)c12` (stereo not given) the growth was -43.5% (active).
`NS(=O)(=O)c1ccc(-n2nc(-c3ccccc3)ccc2=O)cc1` was tested, and the growth was 89.9% (inactive).
`COc1ccccc1N1C(=N)S/C(=C\c2ccc(OCc3ccccc3F)cc2)C1=O` was tested, and the growth was 112% (inactive).
`CCCS(=O)(=O)c1nc(NC2CC2)cc(-c2ccc3c(ccn3C3CC(C)(C)NC(C)(C)C3)c2)n1` was tested, and the growth was -61.7% (active).
In the case of `Cc1cc(C)c2c(N)c3cccc(C)c3nc2n1`, the growth is reported as -19.1% (active).
With `COc1ccc(-c2cc3c(C)nc(N)nc3n(C3CCC(OCCO)CC3)c2=O)cn1` (stereo not given) the growth was 28.4% (inactive).
For `Fc1ccc(COc2ccc(Nc3ncnc4sc5c(c34)CCCC5)cc2)cc1`, the growth was 87.4% (inactive).
In the case of `COc1cccc(/C=C2/C(=O)N(Cc3ccco3)SC2=S)c1OC`, the growth is reported as 94.5% (inactive).
`COc1ccccc1C(=O)Nc1cccc(NC(=O)c2ccoc2C)c1` was tested, and the growth was -18.3% (active).
With `O=C(O)c1cn(C2CC2)c2cc(N3CCN(C(=O)N/N=C/c4ccccc4)CC3)c(F)cc2c1=O` the growth was 100% (inactive).
For `CN1C(=O)C(C(=O)/C=C/c2ccccc2C(=O)O)C(=O)N(C)C1=O`, the growth was 97.4% (inactive).
`CNC(=O)c1cc(Oc2ccc3nc(NC(=O)Nc4ccc(N5CCC(N(C)C)CC5)cc4)sc3c2)ccn1` was tested, and the growth was 77.1% (inactive).
For `CNC(=O)c1c(C)oc2cc(Oc3ncnc4cc(OC)c(OC)cc34)ccc12`, the growth was 117% (inactive).
In the case of `CC(=O)OC(C)COc1ccc(-c2ccccc2)cc1` (stereo not given), the growth is reported as 104% (inactive).
In the case of `COC(=O)c1cc([N+](=O)[O-])cc([N+](=O)[O-])c1Cl`, the growth is reported as 55.4% (inactive).
`CSc1[nH]c(=O)ncc1F` was tested, and the growth was 106% (inactive).
For `C=CCN=C(N)SCCCCCCSC(N)=NCC=C`, the growth was 75.8% (inactive).
With `O=C(O)CC(C(=O)O)/C(=C\c1ccccc1)c1ccccc1` (stereo not given) the growth was 107% (inactive).
With `COc1ccc(-c2nc(SC(C)C)nc(NNC(N)=S)c2C#N)cc1` the growth was 14.3% (inactive).
For `COc1cccc(/C=C/C(=O)c2sc(Nc3ccc(O)cc3)nc2C)c1`, the growth was 78.8% (inactive).
For `c1ccc2[nH]c(-c3cc(-c4ccc5c(c4)OCO5)n[nH]3)nc2c1`, the growth was 13.3% (inactive).
In the case of `CCCCCCNc1nc(N2CCOCC2)c2[nH]c(NCCCCCC)nc2n1`, the growth is reported as -54.8% (active).

— PubChem BioAssay (NCI)
